Tested on: T1, RSK1(Kin.Dom.2-C-terminal)
T1 construct: gene RPS6KA1
Conditions: concentration: 1 μM, replicates: in singlicate; n = 1
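Note: KINOMEscan kinase panel screen.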

SMILES | %Inh
CNCc1ccc2nc(NC(=O)c3ccc(C(C)(C)C)cc3)cn2c1 | 8%
Nc1nccc(-c2c(-c3ccc(F)cc3)ncn2C2CCN(Cc3ccccc3)CC2)n1 [SB-219980] | 41%
CNc1nc(-c2ccc3c(N)n[nH]c3c2)cc(N2C[C@@H](C(=O)NC3CCCCC3)OC[C@H]2C)n1 [GSK2375584] | 19%
O=c1cc(N2CCOCC2)nc2n(Cc3cccc(Cl)c3Cl)c3ccccc3n12 [GSK2299009] | 5%
COc1ccc(Nc2nccc(N3CCC(NC(=O)C(C)c4ccc(Cl)cc4)C3)n2)cc1 (stereo not drawn) [GSK1379735] | 0%
Cn1cnc2c(N)ncnc21 [SKF-97623] | 100%
Fc1ccc(-c2nc3n(c2-c2ccncc2)CCS3)cc1 [GI98581] | 22%
COC(=O)c1cccc(NC(=O)NC2CCN(c3ccnc(Nc4ccc(OC)cc4)n3)C2)c1 (stereo not drawn) [GSK1379746] | 0%
Cn1cncc1-c1cc2c(Nc3ccc(OCc4ccccc4)cc3)ncnc2cn1 [GW281179] | 0%
CNC(=O)c1ccc(C)c(-n2c(C)cc(OCc3ccc(F)cc3F)c(Br)c2=O)c1 | 0%
CC(=O)c1c(C)c2cnc(Nc3ccc(N4CCNCC4)cn3)nc2n(C2CCCC2)c1=O | 0%
COc1ccc(CSc2nnc(-c3ccc4c(c3)CCO4)o2)cc1 | 0%
COc1ccc(CSc2nnc(-c3ccc4nccn4c3)o2)cc1C(F)(F)F | 44%
CN1c2ccc(-c3ccc(C(N)=O)cc3)cc2-c2[nH]ncc2S1(=O)=O | 47%
O=C1NC(=O)C(c2ccc(Cl)cc2)=C1Nc1cccc(Cl)c1 [SB-317651] | 0%
COC(=O)C(Cc1ccccc1)NC(=O)NC1CCN(c2ccnc(Nc3ccc(F)cc3)n2)C1 (stereo not drawn) [GSK1379714] | 0%
COc1ccc(Nc2nccc(NCCNC(=O)Nc3cc(C)ccc3C)n2)cc1 [GSK1379899] | 0%
COc1ccc(Nc2nccc(N3CCC(NC(=O)C(C)c4ccc(Cl)cc4)CC3)n2)cc1 (stereo not drawn) [GSK1379812] | 0%

SMILES | %Inh
Fc1ccc(-c2nc[nH]c2-c2ccncc2)cc1 [SB-217360] | 47%
CCn1c(-c2ccccc2)nc2cnccc21 [SB-733416] | 0%
CS(=O)(=O)CCNCc1nc(-c2ccc3ncnc(Nc4ccc(OCc5ccccc5)c(Cl)c4)c3c2)cs1.Cl [GW582764] | 0%
Cl.Cl.Cl.N#Cc1ccc(CCNc2nccc(-c3cccc(CN4CCNCC4)c3)n2)cc1 [GSK2137462] | 0%
Cc1cccc2c(-c3ccncn3)c(-c3ccc(F)cc3)nn12 [GW515532] | 50%
Nc1ncnc2occ(-c3ccc4c(c3)CCN4C(=O)Cc3cc(F)ccc3F)c12 [GSK2645446] | 0%
COc1cccc(CNC(=O)NC2CCN(c3ccnc(Nc4ccc(F)cc4)n3)C2)c1 (stereo not drawn) [GSK1379723] | 0%
COc1ccc(CSc2nnc(-c3ccc4ncsc4c3)o2)cc1C(F)(F)F | 0%
CCCCc1nn2ncccc2c1-c1ccnc(NC2CC2)n1 [GW684374] | 28%
CCc1ccc(-c2ccc3c(c2)-c2n[nH]cc2S(=O)(=O)N3C)cc1 | 30%
COc1ccc(-c2coc3ccc(-c4nnc(C)o4)cc23)cc1 | 4%
Cc1nccc(-c2c(-c3ccc(F)cc3)ncn2CCCN2CCOCC2)n1.Cl [SB-282975] | 5%
Cc1ccc(NC(=O)Nc2ccccc2)cc1-c1ccc(C(=O)Nc2ccncc2)cc1 [GSK1398471] | 10%
CC(C)c1cc(-c2ccc3c(N)n[nH]c3c2)nc(N)n1 [GSK2250882] | 0%
COc1cccc(NC(=O)Nc2ccc(C)c(-c3ccc(C(=O)Nc4ccncc4)cc3)c2)c1 [GSK1398474] | 0%
CSc1ccc(-c2nc3n(c2-c2ccncc2)CCC3)cc1 [SKF-105561] | 62%
COC(=O)c1cccc(NC(=O)NC2CCN(c3ccnc(Nc4ccc(F)cc4)n3)C2)c1 (stereo not drawn) [GSK1379725] | 0%
Fc1ccc(-c2nn3cccc(F)c3c2-c2ccncc2)cc1 [GW475620] | 24%

Tested on: T2, RSK2(Kin.Dom.1-N-terminal)
T2 construct: gene RPS6KA3
Conditions: concentration: 1 μM, replicates: in singlicate; n = 1

SMILES | %Inh
CNCc1ccc2nc(NC(=O)c3ccc(C(C)(C)C)cc3)cn2c1 | 32%
Nc1nccc(-c2c(-c3ccc(F)cc3)ncn2C2CCN(Cc3ccccc3)CC2)n1 [SB-219980] | 41%
CNc1nc(-c2ccc3c(N)n[nH]c3c2)cc(N2C[C@@H](C(=O)NC3CCCCC3)OC[C@H]2C)n1 [GSK2375584] | 0%
O=c1cc(N2CCOCC2)nc2n(Cc3cccc(Cl)c3Cl)c3ccccc3n12 [GSK2299009] | 19%
COc1ccc(Nc2nccc(N3CCC(NC(=O)C(C)c4ccc(Cl)cc4)C3)n2)cc1 (stereo not drawn) [GSK1379735] | 5%
Cn1cnc2c(N)ncnc21 [SKF-97623] | 0%
Fc1ccc(-c2nc3n(c2-c2ccncc2)CCS3)cc1 [GI98581] | 1%
COC(=O)c1cccc(NC(=O)NC2CCN(c3ccnc(Nc4ccc(OC)cc4)n3)C2)c1 (stereo not drawn) [GSK1379746] | 0%
Cn1cncc1-c1cc2c(Nc3ccc(OCc4ccccc4)cc3)ncnc2cn1 [GW281179] | 0%
CNC(=O)c1ccc(C)c(-n2c(C)cc(OCc3ccc(F)cc3F)c(Br)c2=O)c1 | 0%
CC(=O)c1c(C)c2cnc(Nc3ccc(N4CCNCC4)cn3)nc2n(C2CCCC2)c1=O | 0%
COc1ccc(CSc2nnc(-c3ccc4c(c3)CCO4)o2)cc1 | 0%
COc1ccc(CSc2nnc(-c3ccc4nccn4c3)o2)cc1C(F)(F)F | 12%
CN1c2ccc(-c3ccc(C(N)=O)cc3)cc2-c2[nH]ncc2S1(=O)=O | 17%
O=C1NC(=O)C(c2ccc(Cl)cc2)=C1Nc1cccc(Cl)c1 [SB-317651] | 23%
COC(=O)C(Cc1ccccc1)NC(=O)NC1CCN(c2ccnc(Nc3ccc(F)cc3)n2)C1 (stereo not drawn) [GSK1379714] | 0%
COc1ccc(Nc2nccc(NCCNC(=O)Nc3cc(C)ccc3C)n2)cc1 [GSK1379899] | 4%
COc1ccc(Nc2nccc(N3CCC(NC(=O)C(C)c4ccc(Cl)cc4)CC3)n2)cc1 (stereo not drawn) [GSK1379812] | 21%

SMILES | %Inh
Fc1ccc(-c2nc[nH]c2-c2ccncc2)cc1 [SB-217360] | 34%
CCn1c(-c2ccccc2)nc2cnccc21 [SB-733416] | 1%
CS(=O)(=O)CCNCc1nc(-c2ccc3ncnc(Nc4ccc(OCc5ccccc5)c(Cl)c4)c3c2)cs1.Cl [GW582764] | 15%
Cl.Cl.Cl.N#Cc1ccc(CCNc2nccc(-c3cccc(CN4CCNCC4)c3)n2)cc1 [GSK2137462] | 0%
Cc1cccc2c(-c3ccncn3)c(-c3ccc(F)cc3)nn12 [GW515532] | 9%
Nc1ncnc2occ(-c3ccc4c(c3)CCN4C(=O)Cc3cc(F)ccc3F)c12 [GSK2645446] | 0%
COc1cccc(CNC(=O)NC2CCN(c3ccnc(Nc4ccc(F)cc4)n3)C2)c1 (stereo not drawn) [GSK1379723] | 9%
COc1ccc(CSc2nnc(-c3ccc4ncsc4c3)o2)cc1C(F)(F)F | 0%
CCCCc1nn2ncccc2c1-c1ccnc(NC2CC2)n1 [GW684374] | 26%
CCc1ccc(-c2ccc3c(c2)-c2n[nH]cc2S(=O)(=O)N3C)cc1 | 7%
COc1ccc(-c2coc3ccc(-c4nnc(C)o4)cc23)cc1 | 0%
Cc1nccc(-c2c(-c3ccc(F)cc3)ncn2CCCN2CCOCC2)n1.Cl [SB-282975] | 29%
Cc1ccc(NC(=O)Nc2ccccc2)cc1-c1ccc(C(=O)Nc2ccncc2)cc1 [GSK1398471] | 0%
CC(C)c1cc(-c2ccc3c(N)n[nH]c3c2)nc(N)n1 [GSK2250882] | 18%
COc1cccc(NC(=O)Nc2ccc(C)c(-c3ccc(C(=O)Nc4ccncc4)cc3)c2)c1 [GSK1398474] | 0%
CSc1ccc(-c2nc3n(c2-c2ccncc2)CCC3)cc1 [SKF-105561] | 0%
COC(=O)c1cccc(NC(=O)NC2CCN(c3ccnc(Nc4ccc(F)cc4)n3)C2)c1 (stereo not drawn) [GSK1379725] | 5%
Fc1ccc(-c2nn3cccc(F)c3c2-c2ccncc2)cc1 [GW475620] | 9%
